Source: PubChem BioAssay (National Center for Advancing Translational Sciences (NCATS))
Most compounds without a hit are left out; they make up all but 11% or so of the library.
AMA1 RON2 block: AMA1-RON2 (P. falciparum) interaction inhibition | AlphaScreen AMA1-biotinylated RON2 peptide binding | Potency, µM (doses to about 58.2 µM), for inactives: at the top dose activity change, negative = inhibition, hits mostly inhibitors | 0.2% of 360,000 active | AID 720542;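 also: 0% = vehicle wells and -100% = peptide control; nearly all actives have a fitted effect of over 45% in size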
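AMA1 (3D7) with his tag at 25 nM final met compounds first, then biotinylated RON2 peptide at 25 nM; detection used donor plus acceptor beads, 10 µg/mL apiece, read by AlphaScreen after 30 min at room temperature.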
Pf growth 48h: P. falciparum growth inhibition at 48 hours (one generation); 5.9% of 310,000 active; P. falciparum luciferase growth in erythrocytes, 48 h; AID 504832; Potency, µM (highest dose often 28.7 µM), for the others: at the top dose activity change, negative = inhibition, hits mostly inhibitors
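Luciferase-expressing P. falciparum in infected erythrocytes (2% hematocrit, 0.1% parasitemia final) in RPMI 1640/0.5% Albumax were exposed to compound for 48 hours at 37 C, 5% CO2; growth read as luminescence.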
HCV inhibitor: HCV inhibition. 3.4% of 340,000 active. Potency, µM (top dose mostly 41.8 µM), for inactives: at the top dose activity change, negative = inhibition, usual class: inhibitors. Huh7.5.1 HCVcc-Cre infection, luciferase reporter, 44 h
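Compounds are dispensed onto cells plated 4 h earlier at 1,000 per well, with HCVcc-Cre virus (about 0.5 moi) added next. Following 44 h of culture, luminescent signal is measured for 15 sec after 15 min with substrate at room temperature.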
Pf growth 96h: inhibits malaria parasite growth, 96 h | 6.9% of 320,000 active | AID 504834 | P. falciparum luciferase reporter growth, 96 h | Potency, µM (titrated, usually from 28.7 µM), for inactives: at the top dose activity change, negative = inhibition, usual class: inhibitors
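Delayed-death screen, second-generation endpoint: infected erythrocytes, 2% hematocrit, 0.05% parasitemia final; 96 hours at 37 C, 5% CO2; luciferase detection reagent; luminescence decrease equals reduced growth.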
* = called active by the depositor; ? = inconclusive; nt = not tested or not shown; ! = not confirmed by another sample; [ ] = dose if it differs, or a comment. Calls follow the shape of the dose curve; as a rule, active = well fitted curve in the direction sought with a large enough effect; inconclusive = small, poorly fitted or top-dose-only effect, or another doubt; inactive = no such curve, though single readings can be large; an effect the other way counts as inactive or inconclusive. Unless noted, % is scaled to controls: 0 for no effect and ±100 for the full control effect; potency is read from the fitted curve at half-maximal effect.

SMILES | AMA1 RON2 block | Pf growth 48h | HCV inhibitor | Pf growth 96h
CCc1cc(CNC(=O)C2CCC(=O)N(Cc3ccccc3F)C2)on1 (stereo unspecified) | 4% | nt | nt | nt
COc1cc(O)cc2c1[C@@H]1Oc3c(ccc(O)c3CC=C(C)C)[C@@H]1CO2 | -9% | nt | ? | nt
Cc1ccc(C(C)C)c(OCC(=O)Nc2ccc(N3CCOCC3)cc2N2CCOCC2)c1 | -17% | ? | 32µM* | ?
CC(C)n1cc(CN2CCC(C(=O)Nc3ccc(Oc4ccccc4F)cc3)CC2)cn1 | 8% | ? | 11µM* | -2%
CC(Sc1nc(NCc2ccccc2)nc(N2CCOCC2)n1)C(=O)Nc1ccccc1 (stereo unspecified) | -1% | ? | ? | nt
O=C(O)C1C2CCC(O2)C1C(=O)Nc1ccc(Cl)cc1 (stereo unspecified) | -5% | -4% | 11% | 14%
COc1ccc(C(CCNCc2ccc(OC)c(OC)c2)c2ccc(F)cc2)cc1 (stereo unspecified) | 11% | 9.3µM* | 7% | ?
CCCc1nc(SCC(=O)Nc2cc(C)on2)c2ccccc2n1 | -13% | -23% | ? | 2.1µM*
CC(C)CCNC(=O)c1ccccc1NC(=O)C1=CSCCO1 | 7% | 3% | -2% | 1%
CCCN(CCC)C(=O)C(c1ccccc1)C1(O)CCCCC1 (stereo unspecified) | 8% | nt | -8% | nt
CCC(=O)NC(c1cccs1)c1ccc2cccnc2c1O (stereo unspecified) | -79% | 2.3µM* | 3.5µM* | ?
CCOc1ccc(/C=N/N2C(C)CCCC2C)cc1OC (stereo unspecified) | -3% | nt | 17% | 10µM*
Cc1cccc(CCN=c2c([N+](=O)[O-])nn(-c3ccccc3)n2O)c1 | -23% | ? | ? | ?
CCCCN(C)C(=O)c1cc2c(s1)-c1ccccc1S(=O)(=O)C2 | -13% | 34% | -23% | 18%
Nc1nc(SCc2ccccc2Cl)nc2nc3c(cc12)CCCC3 | 31% | ? | nt | -17%
CC(C(=O)N1c2ccccc2CCc2ccccc21)n1nnc(-c2ccc(N(C)C)cc2)n1 (stereo unspecified) | -25% | 7.4µM* | ? | 1%
Cc1ccc(C2(C)NC(=O)N(CC(=O)Nc3cc(S(=O)(=O)N4CCOCC4)ccc3OC(C)C)C2=O)cc1 (stereo unspecified) | -4% | nt | ? | nt
CC1CCN(C(=O)N2c3ccccc3Sc3ccccc32)CC1 | 3% | nt | 3% | nt
Cc1cc(Nc2ccc(C(=O)O)cc2)nc(N)n1 | 5% | 1% | 1% | 22%
CCOC1=C2[C@H](c3ccccc3)N(S(=O)(=O)c3ccc(C)cc3)C(C(C)(C)C)[C@H]2n2c(=O)n(-c3ccccc3)c(=O)n2C1 (stereo partly specified) | -4% | nt | nt | nt
O=C(c1ccc([N+](=O)[O-])cc1)N1CCN(Cc2ccccc2[N+](=O)[O-])CC1 | 158% | -3% | -15% | ?
CC1CCC(NC(=O)CN(C)S(=O)(=O)c2ccc3c(c2)CCC(=O)N3)CC1 (stereo unspecified) | -1% | -15% | -6% | 1.5µM*
CCOC(=O)CN1CC23C=CC(O2)C(C(=O)Nc2ccc(C(C)=O)cc2)C3C1=O (stereo unspecified) | 0% | -1% | -23% | 12µM*
O=C(CN(c1ccc2c(c1)OCCO2)S(=O)(=O)c1ccccc1)NCc1ccc(Cl)cc1 | -6% | -26% | ? | 12µM*
CCNC(=O)C(=O)NCC1CCCN1S(=O)(=O)c1cccs1 (stereo unspecified) | 17% | -26% | -3% | -2%
SMILES | AMA1 RON2 block | Pf growth 48h | HCV inhibitor | Pf growth 96h
O=C(CCCn1c(SCc2cc(=O)n3cc(Cl)ccc3n2)nc2ccccc2c1=O)NCC1CCCO1 (stereo unspecified) | 1% | 6.6µM* | 5% | 10µM*
COc1ccc(C=O)c(-c2c(-c3ccccc3OC)sc3ccccc23)c1 | -16% | nt | nt | nt
COc1ccccc1CNCC(O)(c1ccc(Cl)cc1)c1ccc(Cl)cc1 | 43% | 1.7µM* | ? | 1.7µM*
CC(=O)N1c2ccc(S(=O)(=O)N3CCCC(C(=O)N4CCC(C)CC4)C3)cc2CC1C (stereo unspecified) | -2% | ? | 11µM* | ?
COc1cc(C(=O)/C=C/c2cccnc2)c([N+](=O)[O-])cc1OC | -8% | 2.9µM* | ? | ?
Cc1cccc(OCCn2c(=S)[nH]c3ccccc32)c1 | 5% | ? | -17% | 13µM*
O=C1OC/C(=C(/O)c2ccc(Cl)cc2)C1=O | -3% | 12µM* | 21% | -8%
Cc1cc(C)cc(NC(=O)C2(c3ccccc3)CC2(Cl)Cl)c1 (stereo unspecified) | 3% | 4.7µM* | -13% | 2.3µM*
CCCN1CCc2c(sc(NC(=O)CCS(=O)(=O)c3ccccc3)c2C(=O)OC)C1 | 8% | ? | 3% | 13µM*
N=c1n(Cc2ccccc2)c2ccccc2n1Cc1ccccc1 | 4% | 10µM* | ? | ?
Cc1ccc(CSCC(=O)Nc2ccccc2C(=O)O)cc1 | -2% | 44% | 12% | 2.1µM*
O=C(Nc1ccc2c(c1)OCO2)c1cc(-c2ccccc2Cl)on1 | -1% | 182% | -19% | ?
COCCNC(=O)CNC(=S)N(Cc1ccccc1)Cc1cccnc1 | 3% | 7% | ? | 12µM*
Cc1cccc(NC(=O)CCSc2nnc(Cc3ccccc3)o2)c1 | 3% | 13% | 13% | ?
O=C(CN1CCN(S(=O)(=O)c2ccccc2)CC1)Nc1ccc2c(c1)CCC2 | -6% | 3% | 0% | ?
Cc1ccc(S(=O)(=O)N2CCOCC2)cc1NC(=O)COc1ccc2c(C)cc(=O)oc2c1 | 18% | ? | -4% | 9.3µM*
CCOc1ncccc1C(=O)OCC(=O)c1ccc(F)cc1 | 25% | -19% | -6% | 8%
COC(=O)c1ccc2c(=O)n(CCN3CCOCC3)c(SCC(=O)NCc3ccccc3)nc2c1 | -2% | ? | 25% | ?
Cn1c(CNC(=O)c2ccco2)nnc1SCC(=O)Nc1c(F)cc(F)cc1Br | 7% | -12% | 15% | 51%[5.75 µM]
CCCCC(CC)CN=C(N)NC(N)=NCCCCCCN=C(N)NC(N)=NCC(CC)CCCC (stereo unspecified) | 60% | 0.23µM* | ? | 0.066µM*!
CC(C)c1ccc(C(C)NC(=S)NC2CCCCC2)cc1 (stereo unspecified) | 58% | 12µM* | 11µM* | 4%
CC(C)CCN(C(=S)Nc1cccc(F)c1)C1CCN(C(C)C)CC1 | 4% | ? | 11µM* | 60%
C=CCn1c(SCC(=O)c2ccc(O)c(O)c2)nnc1-c1ccc(OC)cc1 | 70% | 2.6µM* | ? | ?
CC(C)CNC(=O)c1c2c(nc3ccccc13)-c1ccccc1CC2 | -6% | ? | -17% | 100%
O=C(COC(=O)c1ccccc1)NCC1COc2ccccc2O1 (stereo unspecified) | -3% | nt | nt | nt
O=c1cc(O)c2c(=O)n(-c3ccccc3)c3ccccc3c2o1 | 1% | 33% | -1% | 12µM*
CCN(CC(=O)Nc1ccccc1OC)C(=O)c1cc(S(=O)(=O)N2CCCCCC2)ccc1OC | 25% | ? | ? | 5.2µM*
